Measured values published in PubChem BioAssay (NCI).
Compounds without any hit were thinned out: in the full panel of roughly 79,000, 15% have a hit. Active and inactive are the calls of the source. Cut-off read from the data, not from the text of the source: active = growth inhibition above about 70%; inactive = the rest.

Legend:
[1] = NCI Yeast Anticancer Drug Screen. Data for the rad50 strain (AID 155);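 note: 0% = growth of vehicle-only cultures of the same strain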; conditions: S. cerevisiae rad50 strain growth inhibition; at 50.0 µM; stronger effect = higher value
Summary of the method: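 Compounds were tested on a yeast strain with an engineered DNA damage repair alteration; the reported value is growth inhibition normalised to vehicle treatment.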

[2] = NCI Yeast Anticancer Drug Screen. Data for the mec2-1 strain (AID 157); conditions: S. cerevisiae mec2-1 strain, at 50.0 µM, stronger effect = higher value
Summary of the method: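 Yeast mec2-1 mutant treated with compound. Readout: growth inhibition vs vehicle controls.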

[3] = NCI Yeast Anticancer Drug Screen. Data for the sgs1 mgt1 strain (AID 161);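 note: 0% = growth of cultures given vehicle only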; conditions: S. cerevisiae sgs1 mgt1 strain, at 50.0 µM, stronger effect = higher value
Summary of the method: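 Inhibition of yeast growth, normalised to vehicle-treated controls, is reported for a strain bearing genetic alterations in DNA damage repair.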

[4] = NCI Yeast Anticancer Drug Screen. Data for the cln2 rad14 strain (AID 165);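 note: 0% = growth equal to vehicle treated cultures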; conditions: S. cerevisiae cln2 rad14 strain, at 50.0 µM, stronger effect = higher value
Summary of the method: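 cln2 rad14 yeast strain; compound exposure; growth inhibition read vs vehicle controls.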

[5] = NCI Yeast Anticancer Drug Screen. Data for the bub3 strain (AID 167); conditions: S. cerevisiae bub3 mutant strain, at 50.0 µM, stronger effect = higher value
Summary of the method: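 Growth of a checkpoint-deficient yeast mutant is measured after compound exposure. Values represent inhibition relative to vehicle.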

[6] = NCI Yeast Anticancer Drug Screen. Data for the mlh1 rad18 strain (AID 175); conditions: S. cerevisiae mlh1 rad18 strain growth inhibition; at 50.0 µM; stronger effect = higher value
Summary of the method: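 Yeast w/ defined DNA-repair lesions; compound exposure; growth vs vehicle controls → % inhibition.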

Measured: growth inhibition

C=C1C(=O)OC2/C=C(\C)C(OC(C)=O)C3OC3C(C)(O)CC(OC(=O)/C(C)=C/C)C12 (stereo not given)
inactive: [1] 3.35% | [2] 2.2% | [3] -15.4% | [4] -5.2% | [5] -29.7% | [6] -13.1%

Cc1nnc2n1N=C(c1ccccc1)C(c1ccccc1)S2 (stereo not given)
inactive: [1] 31.8% | [2] 29.9% | [3] 33.5% | [4] 25.9% | [5] 57.4% | [6] 40.3%

CC(=O)OCC1OC(n2c(C)c(N=Nc3ccc(Cl)cc3)c(C)c(C#N)c2=S)C(OC(C)=O)C(OC(C)=O)C1OC(C)=O (stereo not given)
inactive: [1] 4.65% | [2] -0.75% | [3] 25.1% | [4] 11.9% | [5] 7.55% | [6] 18.8%

C=C(C)C1CC=C(/C=N/O)CC1 (stereo not given)
inactive: [1] -4.6% | [2] 4% | [3] 5.65% | [4] -13.7% | [5] 8.1% | [6] 2.8%

C#CCN(Cc1ccc2nc(-c3ccccc3)c(Cl)nc2c1)c1ccc(Cl)c(Cl)c1
inactive: [1] -15.2% | [2] -6.4% | [3] -2.25% | [4] -37.5% | [5] -16.4% | [6] -18.2%

CCOC(=O)C(NCc1cccc(C(F)(F)F)c1)(NC(=O)c1ccccc1)C(F)(F)F (stereo not given)
inactive: [1] 12.2% | [2] -0.95% | [3] -1.95% | [4] 17.9% | [5] 8.4% | [6] 25%

CCCCCCCCCCCCCCCCCCn1cnc2ncnc(Cl)c21
inactive: [1] 6.95% | [2] 5.6% | [3] 8.15% | [4] 55.3% | [6] 32.7%
active: [5] 96.5%

c1ccc(-c2nnc(-c3ccccc3)c3nonc23)cc1
inactive: [1] 0.55% | [2] 14.6% | [3] 9.1% | [4] -12.8% | [5] 12.6% | [6] -22.3%

O=c1ccsc(=S)[nH]1
inactive: [1] -1% | [2] -2.1% | [3] -8.35% | [4] 0.25% | [5] 9.05% | [6] -3.9%

O=[N+]([O-])c1ccc(Nc2nc3ccccc3s2)cc1
inactive: [1] 6.75% | [2] 11.8% | [3] -24.7% | [4] -21.5% | [5] 5.75% | [6] 15.2%

CCCc1[nH]nc(CCC(=O)N(Cc2ccccc2)Cc2ccccc2)c1CC
inactive: [1] -6.65% | [2] -26.4% | [3] 11.6% | [4] 2.3% | [5] -7.9% | [6] -18.1%

O=C1C2C3C=CC(O3)C2C(=O)N1CCN1CCCCC1 (stereo not given)
inactive: [1] -0.75% | [2] -4.8% | [3] -0.65% | [4] 6.5% | [5] -2.15% | [6] -6.05%

COc1cc(C(=O)N=Nc2c(O)[nH]c3ccc(Br)cc23)cc(OC)c1OC
inactive: [1] 3.55% | [2] -16.6% | [3] -7.1% | [4] -1.9% | [5] 2% | [6] -3.1%

C/C(N)=C\c1nc(=O)ccs1
inactive: [1] 10.9% | [2] 11.8% | [3] 2.35% | [4] 24.8% | [5] 5.2% | [6] 13.3%

CCOC(=O)c1c(C)[nH]c(-c2csc(N)n2)c1C
inactive: [1] -5.3% | [2] -1.65% | [3] 21.4% | [4] -55.7% | [5] -9.35% | [6] -14.8%

COCCOC(=O)Nc1c(Cl)cccc1Cl
inactive: [1] 1.45% | [2] -18.5% | [3] -8.35% | [4] 5.3% | [5] -25.6% | [6] -8.2%

CC(=O)OCC1OC(n2c3c(cc(C#N)c2=S)CCCCC3)C(OC(C)=O)C(OC(C)=O)C1OC(C)=O (stereo not given)
inactive: [1] 27.1% | [2] -1.7% | [3] 3.1% | [4] -32.9% | [5] -0.8% | [6] -7.1%

O=[N+]([O-])c1ccc2c(c1)nc(-c1ccccn1)n2CCc1ccncc1
inactive: [5] 56.2%
active: [1] 95.2% | [2] 98.7% | [3] 99% | [4] 87% | [6] 99.2%

[O-]c1n[n+](Cc2ccc(Br)cc2)no1
inactive: [1] 6.95% | [2] 15.2% | [3] -4% | [4] 1.2% | [5] 18.4% | [6] 28.3%

Cc1ccc(NC(=O)CN2CCCCC2)cc1
inactive: [1] -16.9% | [2] -7.65% | [3] -7% | [4] 3.9% | [5] -0.9% | [6] -21.9%

CC(=O)OC1CC(OC(C)=O)C(OC(C)=O)CC1OC(C)=O (stereo not given)
inactive: [1] 7.95% | [2] -5.15% | [3] -9.45% | [4] -18.2% | [5] 1.05% | [6] 12.6%

CCCCCCCOC(=O)C(N)c1ccccc1 (stereo not given)
inactive: [1] -5.2% | [2] -32.1% | [3] -22.4% | [4] 7.5% | [5] -7.6% | [6] 4.1%

N#C/C(=C\c1ccc(Cl)cc1)c1nc2ccccc2c(=O)[nH]1
inactive: [1] 12.2% | [2] 17.9% | [3] -14.5% | [4] 5.7% | [5] 1.8% | [6] -53.2%

CCc1cc(Cc2cc(Cl)c(NC(=O)C(=O)C3NC(=O)NC3=O)c(CC)c2)cc(Cl)c1NC(=O)C(=O)C1NC(=O)NC1=O (stereo not given)
inactive: [1] 6.5% | [2] 5.2% | [3] 4.25% | [4] 15.9% | [5] 2.8% | [6] 8.65%

CCC1C(=O)N(C)c2ccccc21 (stereo not given)
inactive: [1] -2.15% | [2] -9.6% | [3] -10.1% | [4] 1.55% | [5] -19.3% | [6] 13.2%

OC(C1=C/C(=C\c2ccncc2)c2ccccc21)c1ccncc1 (stereo not given)
active: [1] 84.7% | [2] 86.5% | [3] 96.8% | [5] 86.3% | [6] 93%
inactive: [4] 47.6%

N#CCC(=O)N1CCCCCCC1
inactive: [1] 20.4% | [2] -8.9% | [3] 2.7% | [4] 0% | [5] 6.05% | [6] 0%

CC1=C2C(C)CC3OC(=O)C(C)C3C(O)C2CC1=O (stereo not given)
inactive: [1] 5.8% | [2] -7.5% | [3] 1.2% | [4] -40.8% | [5] -8% | [6] -5.75%

CCN(CC)CC1(CC)COC(c2ccccc2)(c2ccccc2)OC1
inactive: [1] -3.3% | [2] -21.4% | [3] -18.6% | [4] -26.3% | [5] -14.2% | [6] -34.5%

Cc1cc(C)c(NC(=O)c2cc(C(=O)O)c(C(=O)Nc3c(C)cc(C)cc3C)cc2C(=O)O)c(C)c1
inactive: [1] 8.7% | [2] 2.5% | [3] -15.6% | [4] -7.1% | [5] 2.5% | [6] -1.55%

O=C(ON(Cc1ccccc1)Cc1ccccc1)c1ccccc1
inactive: [1] -7.8% | [2] 1.95% | [3] 20.4% | [4] -14.8% | [5] 28.1% | [6] 10.8%

CCCCCCCCCCCCCCCC(=O)OCC(COP(=O)(O)OC1CCC2(C)C(=CCC3C2CCC2(C)C(C(C)CCCC(C)C)CCC32)C1)OC(=O)CCCCCCCCCCCCCCC (stereo not given)
inactive: [1] 1.9% | [2] 4.05% | [3] 22.2% | [4] -5.5% | [5] -3.1% | [6] -4.8%

COc1cc(C2CC(C)=C(C)CC2C(=O)O)cc(OC)c1OC (stereo not given)
inactive: [1] 1.55% | [2] 22.4% | [3] 7.25% | [4] 30.1% | [5] 10.4% | [6] 19.8%

CN/N=C(\C)CC(=O)Nc1cccc(Cl)c1C
inactive: [1] -13.7% | [2] -17.6% | [3] -1.15% | [4] 17.2% | [5] -15% | [6] 1.9%

CCN(CC)CC(O)c1ccc2ccccc2c1 (stereo not given)
inactive: [1] 47.6% | [2] 13.2% | [3] 25.8% | [4] -21.2% | [5] 22.4% | [6] 40.9%

COC(=O)CC(NC(=O)OCc1ccccc1)C(=O)NC(COC(C)=O)C(=O)NCC(=O)OCc1ccccc1 (stereo not given)
inactive: [1] 28.4% | [2] 10.4% | [3] 10.3% | [4] 15.6% | [5] 3.2% | [6] 16.4%

COC(=O)CC1(C(=O)OC)Oc2ccc(Br)cc2C(=O)N1c1ccc(Br)cc1Cl (stereo not given)
inactive: [1] 26.9% | [2] -16.4% | [3] 24.6% | [4] 15.2% | [5] 19.4% | [6] 27.7%

Cc1ccc(NC(=O)C(=O)CC(=O)c2c(C)n([O-])c3ccccc3[n+]2=O)cc1C
inactive: [1] -6.2% | [2] -1.55% | [3] 1.25% | [4] 9.35% | [5] 0.2% | [6] 11.9%

S=C(Cc1cccc2ccccc12)N1CCN(c2ccc(Cl)cc2)CC1
inactive: [1] -17% | [2] -2.3% | [3] -16% | [4] -7.9% | [5] -9.95% | [6] -0.55%

CC(=O)OCC1Cn2c(c(-c3ccccc3)c(=O)[nH]c2=S)O1 (stereo not given)
inactive: [1] -9.15% | [2] 14.5% | [3] 5.95% | [4] -1.95% | [5] -6.35% | [6] 8.25%
